NPSR antag = neuropeptide S receptor (human) antagonism, cAMP; Q6W5P4; CHO-NPSR cells, cAMP TR-FRET, antagonist mode; 220,000 tested, 1% active; Potency, µM (titrated, usually from 38.3 µM), hits mostly inhibitors; further: nearly all actives have a fitted effect of over 50% in size
Target sequence (Q6W5P4 whole entry, looked up): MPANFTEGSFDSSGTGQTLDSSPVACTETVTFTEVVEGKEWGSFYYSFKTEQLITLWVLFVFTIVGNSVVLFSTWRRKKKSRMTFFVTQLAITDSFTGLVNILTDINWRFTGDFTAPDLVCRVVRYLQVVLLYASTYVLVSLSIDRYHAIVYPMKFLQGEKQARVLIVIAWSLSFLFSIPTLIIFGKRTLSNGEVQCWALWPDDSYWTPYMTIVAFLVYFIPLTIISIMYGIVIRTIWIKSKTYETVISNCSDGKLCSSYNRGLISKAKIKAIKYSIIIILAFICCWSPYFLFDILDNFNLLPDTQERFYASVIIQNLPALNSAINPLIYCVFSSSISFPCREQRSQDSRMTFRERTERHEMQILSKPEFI
HttQ103 aggreg = inhibitors of mutant huntingtin aggregate formation in PC12 cells; PC12 HttQ103-GFP aggregates, Acumen cytometry, 40 h; Potency, µM (series often up to 46.1 µM), hits mostly inhibitors; 220,000 tested, 1.1% active; AID 1688; further: nearly all actives have a fitted effect of over 60% in size
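Huntingtin Q103 exon 1–GFP aggregates in induced PC12 cells (100 nM tebufenozide) were quantified by cytometry from lysates, with compounds dosed in titration.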
IMPase inh = cell-permeable inhibitors of inositol monophosphatase (IMPase). inhibition (IP1 accumulation), % at 46.1 µM. 120,000 tested, under 10 active. AID 901. CHO-M1 cells, IP1 accumulation, HTRF TR-FRET ratio. P97697; active means well fitted curve in the direction sought with a large enough effect in the signal ratio, not every such curve was filed as active; inconclusive means small, poorly fitted or top-dose-only effect, or a change in a side signal; inactive means no such curve, though single readings can be large or run the other way; the % refers to the signal ratio;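 further: cells stimulated with carbachol in lithium chloride buffer; higher means more IMPase inhibition seen as more IP1 and lower FRET ratio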
Target sequence (P97697 whole entry, looked up): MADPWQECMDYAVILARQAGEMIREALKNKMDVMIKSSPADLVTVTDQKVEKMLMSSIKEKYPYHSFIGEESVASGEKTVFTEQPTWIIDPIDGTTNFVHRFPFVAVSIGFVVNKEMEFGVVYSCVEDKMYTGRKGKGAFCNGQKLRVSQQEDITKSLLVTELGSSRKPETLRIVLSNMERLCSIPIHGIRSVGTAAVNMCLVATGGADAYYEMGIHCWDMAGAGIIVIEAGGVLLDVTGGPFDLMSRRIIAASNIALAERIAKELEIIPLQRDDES
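Measured: the HTRF emission ratio (665/620 nm) plus the 620 nm donor channel, each fitted to the Hill equation to give AC50. Cells were CHO-M1 given compounds up to 46 uM and a 30 min carbachol stimulation at 37C.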
IMPase Li inh = cell-permeable IMPase inhibitors with lithium potentiation | CHO-M1 cells, IP1 TR-FRET (IP-One), carbachol + lithium | Potency, µM (top dose mostly 59.4 µM), most hits filed as inhibitors | 210,000 tested, 0.35% active;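 further: IP1 builds up when IMPase is blocked and the TR-FRET signal falls; nearly all actives have a fitted effect of over 50% in size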
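Steps: plate 2000 CHO-M1 cells per well and culture 16–30 h; add compound and lithium; incubate 30 min, 37C; add d2-IP1 tracer and Eu cryptate anti-IP1 antibody in lysis buffer; read after 10 min at room temperature.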
PNC assembly inh = inhibitors of perinucleolar compartment assembly; AID 2417; PC3M PTB-GFP, PNC prevalence imaging, 16 h; stronger effect = lower value; 140,000 tested, 3.1% active; activity change (PNC), negative = inhibition, % at 10 µM;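 active means readout at or below -70, meaning at least 70% loss of cells showing the perinucleolar compartment, a nuclear body marking cancer cells; inconclusive means readout between -30 and a set limit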
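PC3M cells stably expressing PTB-GFP, 750–1000 cells/well, treated 16 h at 37 °C with compound (23 nl of library stock), in duplicate. After paraformaldehyde fixation and Hoechst stain, imaged at 20x; PNC prevalence scored by image analysis.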
HTT ATP protect = protects HTT-Q103 PC12 cells, measured by ATP. PC12 HTT-Q103 induced, cytoprotection, ATP luminescence, 40 h. AID 1471. 230,000 tested, 0.14% active. Potency, µM (titrated, usually from 56.4 µM), actives largely listed as activators; further: nearly all actives have a fitted effect of over 45% in size
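PC12 cells with ecdysone-inducible HTT exon 1 Q103-GFP, induced with 100 nM tebufenozide and co-treated with library compounds in a dose series (1536-well, 1500 cells/well). Cytoprotection read as ATP content by ATPlite luminescence.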
A number is an active result; - = inactive; ? = inconclusive; . = no result shown; ! = not active in a repeat; [ ] = another dose, or the depositor's remark. A selection: hits, their analogues and other compounds. The true share with any hit is near 3.4%. Unless noted, the call rests on the fitted dose curve; in most records, active means well fitted curve in the direction sought with a large enough effect; inconclusive means small, poorly fitted or top-dose-only effect, or another doubt; inactive means no such curve, though single readings can be large; an effect the other way counts as inactive or inconclusive.

SMILES	NPSR antag	HttQ103 aggreg	IMPase inh	IMPase Li inh	PNC assembly inh	HTT ATP protect
Cc1cc(O)c(NC(=O)c2ccco2)cc1C	-	-	-	-	?	-
CN1CCN(c2ncc3nc(-c4cccs4)c(=O)n(C[C@H]4CCCO4)c3n2)CC1	.	.	.	-	.	-
CCOc1ccc(NC2=NCC(=O)N2Cc2cccs2)cc1	-	-	-	-	-104.8	-
COc1ccc(CCN2C(=NC(=O)C(C)C)SC3CS(=O)(=O)CC32)cc1OC (stereo not drawn)	-	-[9.22 µM]	.	.	.	-[10 µM]
Cc1ccc(C)c(OCCn2cc(/C=C(\C#N)C(=O)NCc3ccco3)c3ccccc32)c1	-	-	.	-	-86	?
O=c1[nH][nH]c2cc(=O)n(-c3cccc(C(F)(F)F)c3)nc12	-	-	.	-	.	-
O=C1C(Nc2ccccc2)=C(N2CCCCC2)C(=O)c2ccccc21	-	?	-	-	-	-
COc1ccc(C)cc1NC(=O)CN(C)S(=O)(=O)c1cc(C)ccc1OC	-	?	.	-	-	-[10 µM]
COC(=O)CC[C@@H](C)C1CC[C@H]2[C@H]3CC[C@H]4C[C@@H]5CCC4(C)[C@@]3(O5)[C@@H](Br)[C@@H](Br)[C@@]12C (stereo partly drawn)	.	.	.	-	.	.
CN1N=C(C(=O)N2CCN(c3ccc([N+](=O)[O-])cc3)CC2)CCC1=O	-	-	.	-	-94.3	.
O=C(CSc1ncn(-c2ccccc2)n1)Nc1ccc2c(c1)OCCO2	-[7.67 µM]	-	-	-	-86	-
O=c1[nH]c(CSc2nc3ccccc3[nH]2)nc2c1cnn2-c1ccccc1	-	-	.	-	-	-[10 µM]
CC[C@@]12CCCN3CCc4c(n(c5ccccc45)[C@](O)(C(=O)OC)C1)C32 (stereo partly drawn)	.	-	.	-	.	-
O=C(Nc1cccc(F)c1)c1cc(S(=O)(=O)N2CCOCC2)cs1	-	-[9.22 µM]	.	-	.	-[10 µM]
Cc1[nH]c2ccccc2c1CCN(Cc1cccnc1)C(=S)Nc1ccc(F)cc1	7.9µM	-	.	-	.	-
CCOc1ccc(C(=O)N/N=C(/C)C2C(=O)c3ccccc3C2=O)cc1	-	10µM	.	-	-	-[10 µM]
O=C(c1cn(-c2ccccc2)nc1-c1ccc(F)cc1)N1CCOCC1	-[7.67 µM]	-	-	-	-	-
CCOC(=O)c1sc2nc(C)nc(SCC(=O)NC3CCS(=O)(=O)C3)c2c1C (stereo not drawn)	-	-	.	12.6µM	.	-
COc1cc(Cl)nn(-c2ccccc2)c1=O	-	-	.	-	?	-[10 µM]
CC1(C)O[C@@H]2C[C@H]3[C@@H]4CCC5=CC(=O)C=C[C@]5(C)[C@@]4(F)[C@@H](O)C[C@]3(C)[C@]2(C(=O)CO)O1	-	-	.	-	-	.
N#Cc1ccccc1NC(=O)Nc1cccc(Cl)c1	-	-	-	-	?	-
Cc1cc(C)c2[nH]c(=O)c(CN(Cc3ccco3)C(=O)c3cccs3)cc2c1	?	?	-	-	-	-[10 µM]
COc1ccc(C(=O)Nc2cc(C(=O)c3ccccc3)c(C)oc2=O)cc1	?	-[9.22 µM]	-	-	-	-
COc1cc2ccc(=O)oc2cc1O	.	.	-	10µM!	.	-[1.9 µM]
CC(C)=CCC/C(C)=C/CO/N=C1/C[C@@H](O)[C@@H](O)[C@@H]2[C@@H]3C(=O)N([C@@H](C)c4ccccc4)C(=O)[C@H]3CC[C@H]12	.	.	.	.	.	-[10 µM]
SMILES	NPSR antag	HttQ103 aggreg	IMPase inh	IMPase Li inh	PNC assembly inh	HTT ATP protect
CN(c1ncnc(N)c1[N+](=O)[O-])C1CCS(=O)(=O)C1 (stereo not drawn)	-	4.5µM	.	-	.	-
Cc1cc(C)nc(NS(=O)(=O)c2ccc(NC(=O)CSc3nc(-c4ccccc4)c(C#N)c(=O)[nH]3)cc2)n1	4µM	-	.	11µM	.	-
Cc1c(C(=O)Nc2ccccc2)cn2c(nc3ccccc32)c1C#N	-	-	.	-	-80	-[0.074 µM]
CC(C)c1ccccc1NC(=O)c1ccco1	-	-	-	-	-96	-
CCNS(=O)(=O)c1cccc(C(=O)c2c(C)cc3ccccn23)c1	-	-	.	-	-90	-[10 µM]
CCOC(=O)c1sc2nc(N3CCOCC3)c3c(c2c1N)CCCC3	-[7.67 µM]	-	-	-	?	-
Cc1nnc2c(Nc3cccc(O)c3)nc3ccccc3n12	.	.	-	.	.	.
CC(=O)Nc1ccc(NC(=O)C(Cc2ccccc2)NC(=O)C2CCCCC2)cc1 (stereo not drawn)	-	-	-	-	-119	-[10 µM]
O=C(COc1ccc(Cl)cc1)Nc1ncc([N+](=O)[O-])s1	-	12.6µM	.	-	.	-
O=c1c(Br)c(Br)cnn1-c1ccccc1	10µM	5.6µM	.	?	.	-[10 µM]
Cc1cc(=O)oc2cc(OCC(=O)OCc3nnc(-c4ccccc4)o3)ccc12	-	-	-	-	-86	-[10 µM]
Cc1cc(=O)oc2cc(OC3C=CC(C#CC(C)(C)C)OC3CO)ccc12 (stereo not drawn)	.	.	.	.	.	-[10 µM]
CCCCN(C(=O)CN1CCOCC1)c1c(N)n(CC(C)C)c(=O)[nH]c1=O	-	-	-	.	-81	-[10 µM]
COc1ccc(Cc2nnc(NC(=O)C3CCCO3)s2)cc1 (stereo not drawn)	?	-	-	-	-123.3	-
O=C(Nc1ccc(C(=O)N2CCOCC2)cc1)c1cc(-c2cccnc2)nc2ccc(Br)cc12	-	-	.	-	.	-[10 µM]
O=C1CC(c2ccco2)CC(O)=C1C=NCCN1CCN(C2CC(=O)N(c3ccccc3)C2=O)CC1 (stereo not drawn)	-	-	-	-	-100	-[10 µM]
CN(C)CCCO[C@H]1[C@H]([C@H](O)CO)O[C@H]2OC(C)(C)O[C@@H]21	.	.	-	.	.	-[1.9 µM]
c1ccc(-n2ncc3c(NCCN4CCOCC4)ncnc32)cc1	-	-	-	-	-	-
CCC(=O)OC1C2CC3=C4CC(=O)OC(c5ccoc5)[C@]4(C)CCC3[C@@](C)(C2=O)C(CC(=O)OC)C1(C)C (stereo partly drawn)	.	.	.	-	.	-
COC(=O)c1ccc([N+](=O)[O-])cc1N1C(=O)C2C3CCC(C3)C2C1=O (stereo not drawn)	-	?	.	-	.	-
CN1CCN(C2CCCCCC2)CC1	-	-	-	-	-119	-[10 µM]
CC1CCC/C=C/C(=O)c2c(O)cc(O)cc2CC(=O)O1 (stereo not drawn)	5µM	-[9.22 µM]	.	.	.	-[10 µM]
O=C(COC(=O)Cc1cn2ccsc2n1)Nc1nc2ccccc2s1	-	-	-	-	-100	-[10 µM]
NS(=O)(=O)c1ccc(CCNC(=O)c2cc(-c3ccccn3)nc3ccc(Br)cc23)cc1	10µM	-	.	11.2µM	.	-
CN(C)c1ccc(-n2cccc2/C=C/[N+](=O)[O-])cc1	7.9µM	25µM	.	-	.	-
CC(C)C[C@@H](/C=C/S(C)(=O)=O)NC(=O)[C@H](CC(C)C)NC(=O)[C@H](CC(C)C)NC(=O)OCc1ccccc1	.	.	.	-	.	-
COc1ccccc1NS(=O)(=O)c1cc(NC(=O)c2ccc(Cl)nc2)ccc1Cl	-	25µM	.	-	-	-[10 µM]

Compound activity from PubChem BioAssay.
